About 83,000 compounds went through this panel and 20% of them were active in at least one assay; those are over-represented in the sample as a whole.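 Values shown are percent growth following 48 h exposure of cells in 96-well plates to a single concentration of compound; below 10 was considered active.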 Values without a mark were called inactive. Active and inactive are the calls of the source.

The test relates to CCRF-CEM leukemia. As to the kind of experiment: NCI-60 one-dose screen, 48 h (100 = growth as untreated, 0 = no growth, -100 = all killed). The following applies: 10 µM unless noted. As for the experimental part: Growth inhibition of the CCRF-CEM human tumor cell line is measured as a screen for anti-cancer activity. Cells are grown in 96 well plates and exposed to the test compound for 48 hours. Compounds are tested at a single concentration, which is 10^-5 M for most compounds. The reported endpoint is percent growth (GI% or GIPRCNT), where numbers from 0 - 100% represent growth inhibition, and numbers from -100% - 0 represent cell death. For example, a value of 40 represents 60% growth inhibition. A value of 0 means no net growth occurred over the course of the experiment. A value of -40 indicates 40% of cells at the beginning of the experiment died by the end of the experiment. A value of -100 means all cells are dead at the end of the experiment.
NCI-60 Human Tumor Cell Lines Screen was performed using the standard one-dose NCI protocol, which is described in more detail at https://dtp.cancer.gov/discovery_development/nci-60/default.htm.
Compounds with GIPRCNT values below 10 were considered active. Activity score was based on GIPRCNT using the following formula: […]
Score is 0 for GIPRCNT values of 100 or above, 50 for GIPRCNT values of 0, and 100 for GIPRCNT values of -100.
Regarding `CC(C)(C)CC(C)(C)NC(=O)Nc1ncccc1OCc1ccccc1`, the growth is 94.2%.

For the compound `COc1cc(-c2cncn2-c2ccc(-c3nc4ccc(F)cc4s3)cc2)ccc1F`, the growth was 81.5%.

`COc1ccc(C(O)c2cc3c(N)c(C(=O)Nc4cccc(Br)c4)sc3nc2C)cc1` (stereo not given): the growth was 14.2%. Then `CN1CCN(c2cc(Nc3cc(C4CC4)[nH]n3)nc(Nc3ccc(CC(=O)NCc4cccc(F)c4)cc3)n2)CC1`, with 36.8%; and `COC(=O)c1c2c(c(C)[n+]([O-])c1C)C(=O)C(NCc1cccc(OC)c1)=CC2=O`, with 16.3%. Consider `Clc1ccc(/C=N\N=C\c2ccc(Cl)c(Cl)c2)cc1Cl`, for which the growth was 83.1%. Then `COC(=O)/C=C1/SC(=Nc2cccc(OC)c2)N(CCc2c[nH]c3ccc(O)cc23)C1=O`, with 4.98% (active). Consider `Cc1c[n+](Cc2ccc3ccccc3c2)cn1Cc1ccc2ccccc2c1`, for which the growth is 3.95% (active). The same measure for `CC1=C2[C@@H](CC1)[C@]1(C)O[C@@](C(C)C)(C[C@H]1OC(=O)[C@H](C)O)[C@H]2OC(=O)/C=C/c1ccccc1`: 85.8%; for `Ic1ccc(OCCCCn2ccnc2)cc1`: 55.1%. The same measure for `O=C(/C=C/c1cccc(Cl)c1)c1ccc(Nc2nc(Nc3ccc(F)cc3)nc(Nc3ccc(Cl)cc3)n2)cc1`: 103%; for `CCN(C)S(=O)(=O)Nc1cccc(Nc2ncnc3cc(NC(=O)CCl)ccc23)c1Cl`: 5.63% (active). The same measure for `C=CCSc1nnc(NC(=O)CCl)s1`: 77.2%; for `COc1ccc(F)cc1/C=C/C(=O)/C=C(/C=C/c1cc(F)ccc1OC)OB(F)F`: -14.7% (active); for `CCOC(=O)c1c2c(n3cccc(F)c13)C(=O)c1ncccc1C2=O`: 67.3%. For `O=C1c2c(c3c4ccccc4[nH]c3c3ccc4ccccc4c23)C(=O)N1CCN1CCNCC1`, the growth is 0.375% (active). On to `Nc1nc(N)c(-c2ccc(Cl)c(Cl)c2)c(CBr)n1`, for which the growth is 55.8%. The same measure for `O=C(CN1C(=O)S/C(=C\C(Cl)=C\c2ccccc2)C1=O)NCCc1ccc(O)cc1`: 6.23% (active); for `CCN(CC)CCn1c2ccc(O)cc2c2sc3cc(O)ccc3c(=O)c21`: 14.6%; for `Cc1nc2sc(C(=O)Nc3cccc(Br)c3)c(N)c2cc1C(O)c1ccccc1` (stereo not given): 15.7%. `O=C1NC(=C(Cl)Cl)/C(=N\S(=O)(=O)NCc2ccccc2)N1`: the growth was 75%. Then `N#Cc1nc(-c2ccc(F)cc2)oc1S(=O)(=O)N1CCCCC1`, with 1.84% (active). Then `O=S(=O)(Nc1cc(Cl)ccc1Cl)c1ccc(-c2cnc(C3CC3)o2)cc1`, with 20%; and `O=C(Nc1ccc(Oc2cccc(Cl)c2)c(Cl)c1)c1cnccn1`, with 16.6%; and `COc1ccc2c(c1)c(-c1nc(-c3c[nH]c4ccncc34)cs1)cn2C`, with -45.2% (active).

Turning to `Cn1ccnc1C(=O)/C=C/c1ccc(C(=O)Nc2ccc(Cl)cc2)cc1`, the growth was 8.42% (active). For the compound `O=S(=O)(Nc1ccc(Cl)c(C(F)(F)F)c1)c1ccc(-c2cnc(C3CC3)o2)cc1`, the growth was 9.87% (active).

As to `COc1cc(OCc2cccc(Br)c2C)cc(OC)c1C=O`, the growth is 77%. Consider `Oc1ccc(Cl)cc1/C=N\NC(=S)N/N=C/c1cc(Cl)ccc1O`, for which the growth was 8.57% (active). The same measure for `Oc1c(I)cc(I)cc1CNCc1ccccn1`: 23.6%; for `N#Cc1nc(-c2ccc(Cl)cc2)oc1S(=O)(=O)N1CCN(c2ccc(F)cc2)CC1`: 3.82% (active). The same measure for `Cc1ccc(C(=O)c2ccc(CC(=O)N/N=C/c3ccccc3O)n2C)cc1`: 54.1%; for `N#CC1=C(N)Oc2c(sc3c(Br)cccc23)C1c1ccc(Cl)cc1` (stereo not given): 13.7%; for `N#CC1=C(c2ccccc2)Nc2c(c(-c3ccc(Cl)cc3)nn2-c2ccccc2)C12C(=O)Nc1ccc(Cl)cc12` (stereo not given): 61.4%. Then `COC(=O)CC[C@H](C)[C@H]1CC[C@H]2[C@@H]3CC[C@@H]4CC5(CC[C@]4(C)[C@H]3CC(=O)[C@]12C)Nc1ccccc1NC5=NC(C)(C)C` (stereo not given in full), with 54.7%. Consider `CC1(C)CC(=O)C2=C(C1)N(c1ccc(OC(F)(F)F)cc1)C(N)=C(C#N)C2c1ccc(Br)cc1F` (stereo not given), for which the growth is 85.6%. Regarding `CCCNC(=O)Nc1ccc2cc3ccc(NC(=O)NCCC)cc3nc2c1`, the growth was 47.4%.

In the case of `CC(=O)Oc1ccc(/C(=C(\C)c2ccc(Cl)cc2)c2ccc(OCCN3CCCCC3)cc2)cc1`, the growth is 17.5%. The same measure for `CCOC(=O)c1c(NC(=O)c2ccc(Cl)cc2)sc2c(CN(C)C)c(O)ccc12`: 62.6%. `O=C(CN1C(=O)NC2NC(=O)NC21)N/N=C/c1ccccc1[N+](=O)[O-]` (stereo not given): the growth is 107%.

Source of the values: PubChem BioAssay (NCI).
